FLuc inh-1 = Photinus pyralis luciferase inhibition; AID 1347043; Potency, µM (doses to about 115 µM), usual class: inhibitors; P08659; purified P. pyralis luciferase, luminescence, biochemical; 2.5% of 76,000 active; also: % is scaled to controls: 0 for no effect and ±100 for the full control effect; nearly all actives have a fitted effect of over 65% in size
Target sequence (P08659 whole entry, looked up): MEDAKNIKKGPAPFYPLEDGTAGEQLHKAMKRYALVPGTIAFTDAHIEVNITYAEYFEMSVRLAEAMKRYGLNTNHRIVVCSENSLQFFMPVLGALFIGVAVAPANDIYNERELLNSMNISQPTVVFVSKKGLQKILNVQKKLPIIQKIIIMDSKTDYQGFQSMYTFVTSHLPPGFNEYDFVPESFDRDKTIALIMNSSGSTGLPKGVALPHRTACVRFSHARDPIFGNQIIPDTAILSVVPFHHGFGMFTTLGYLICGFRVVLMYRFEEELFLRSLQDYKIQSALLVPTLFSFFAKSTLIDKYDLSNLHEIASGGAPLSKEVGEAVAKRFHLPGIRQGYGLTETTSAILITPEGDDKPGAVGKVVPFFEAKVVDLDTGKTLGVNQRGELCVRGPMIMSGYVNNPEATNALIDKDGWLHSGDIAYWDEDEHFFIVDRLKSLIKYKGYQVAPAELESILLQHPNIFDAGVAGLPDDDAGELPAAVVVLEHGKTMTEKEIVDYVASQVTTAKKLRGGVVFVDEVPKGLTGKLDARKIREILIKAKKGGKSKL
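Luminescence read by CCD imaging after purified firefly luciferase (10nM final) was added to substrate buffer holding 10uM D-luciferin and 10uM ATP, pH 7.5, pre-dosed with compound.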
NIH3T3 tox = cytotoxic compounds in NIH 3T3 cells; 4.3% of 94,000 active; NIH 3T3 viability, CellTiter-Glo ATP luminescence, 48-72 h; Potency, µM (doses to about 96.7 µM), for the others: top-dose activity change, negative = cytotoxicity, hits mostly inhibitors; AID 1345082; also: % is scaled to controls: 0 for no effect and ±100 for the full control effect; nearly all actives have a fitted effect of over 55% in size
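ATP-dependent luminescence (CellTiter-Glo) served as the viability signal for NIH 3T3 cells treated with compound for 48 or 72 hr at 37 °C.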
NPR1 antag = human Npr1 receptor antagonism; P16066; HEK293 hNpr1 GloSensor cGMP, ANP-stimulated luminescence; Potency, µM (doses to about 46.3 µM), for the others: at the highest dose activity change, negative = inhibition, usual class: inhibitors; 1.6% of 76,000 active; AID 1347048; calls by dose curve; also: % is scaled to controls: 0 for no effect and ±100 for the full control effect; nearly all actives have a fitted effect of over 60% in size
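Compound pre-incubated 30 min at room temperature on GloSensor-loaded HEK293 cells stably carrying hNpr1 and the pGS-40F cGMP biosensor. Stimulation uses hNppA at 0.1 nM final; luminescence is taken at baseline and 20 min post-agonist.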
GPT2 inh = GPT2 alanine aminotransferase inhibition; Recombinant GPT2, coupled pyruvate oxidase/HRP Amplex Red fluorescence; Potency, µM (top dose mostly 57.7 µM), inactives show at the highest dose activity change, negative = inhibition, actives largely listed as inhibitors; 0.25% of 100,000 active; also: % is scaled to controls: 0 for no effect and ±100 for the full control effect; nearly all actives have a fitted effect of over 60% in size
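GPT2 10ng/uL, a-KG 250uM, L-Ala 2mM, HEPES pH7.5 + 0.0001% Tween; 30 min RT. Then Amplex mix (PO/HRP/ThPP), 30 min RT dark, fluorescence. AOA 50uM used as positive control.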
HEK cytotox = kills HEK 293 cells; HEK 293 viability, ATP luminescence (CellTiter-Glo), 48-72 h; Potency, µM (series often up to 115 µM), for the others: at the top dose activity change, negative = cytotoxicity, hits mostly inhibitors; 6.6% of 94,000 active; also: % is scaled to controls: 0 for no effect and ±100 for the full control effect; nearly all actives have a fitted effect of over 60% in size
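Pintool-delivered compounds were incubated with HEK 293 cells (250 cells/well) at 37 degree Celsius for 48 or 72 hr. ATP-dependent luminescence (CellTiter-Glo) then reported remaining viable cells.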
FLuc SDR -ATP = binders stabilizing firefly luciferase, without ATP; 7.8% of 1,300 active; shares compounds with FLuc inh-1; AID 1963318; Potency, µM (titrated, usually from 32.7 µM), inactives show at the highest dose activation (signal gain), actives largely listed as activators; Purified FLuc-C-HiBiT, Nano-Glo HiBiT luminescence, no ATP; also: nearly all actives have a fitted effect of over 55% in size
FLuc SDR ATP = binders stabilizing firefly luciferase, plus ATP | shares compounds with FLuc inh-1 | purified FLuc-C-HiBiT + ATP, HiBiT complementation luminescence | Potency, µM (series often up to 32.7 µM), for inactives: at the highest dose activation (gain of signal), most hits filed as activators | 8.7% of 1,300 active | AID 1963319;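 also: signal reports ligand binding via conformational change of the enzyme rather than luciferase catalysis; % of control where 0% means no effect; nearly all actives have a fitted effect of over 55% in size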
FLuc inh-2 = inhibitors of firefly luciferase enzymatic activity; Potency, µM (highest dose often 32.7 µM), without a hit: top-dose activity change, negative = inhibition, usual class: inhibitors; AID 1963320; shares compounds with FLuc inh-1; 42% of 1,300 active; purified FLuc-C-HiBiT enzyme, luciferin luminescence; also: % is scaled to controls: 0 for no effect and ±100 for the full control effect; nearly all actives have a fitted effect of over 70% in size
Active calls of the source: *; i = inactive; u = inconclusive; x = not tested or not shown; [ ] = another dose, or the depositor's remark. Sampled rows, rich in hits. Any-hit rate of the full collection: about 10%. Unless noted, calls follow the shape of the dose curve; as a rule, active = well fitted curve in the direction sought with a large enough effect; inconclusive = small, poorly fitted or top-dose-only effect, or another doubt; inactive = no such curve, though single readings can be large; an effect the other way counts as inactive or inconclusive. Potency is read from the fitted curve at half-maximal effect.

SMILES	FLuc inh-1	NIH3T3 tox	NPR1 antag	GPT2 inh	HEK cytotox	FLuc SDR -ATP	FLuc SDR ATP	FLuc inh-2
C[C@H](C(=O)NCCN1CCOCC1)C1CC[C@@]2(C)Cc3sc(CS(=O)(=O)Cc4ccc(F)cc4)nc3[C@@H](C)[C@@H]2[C@H]1O (some centres not stated)	i	-24%	4%	-29%	-28%	x	x	x
O=C(Cc1ccccn1)NC1CCN(c2nccc(Nc3ccccc3F)n2)CC1	x	u	x	i	-22%	x	x	x
Oc1ccc(Cl)cc1CN1CCOc2c(O)cc(-c3nc4ccccc4s3)cc2C1	x	x	x	x	x	15%	10%	-3%
Cc1cc(-c2cc3c(cn2)CN(Cc2cnc[nH]2)CCN3)ccn1	x	x	x	x	x	29%[49.3 µM]	19%[49.3 µM]	18µM*
Cc1ccc(C(=O)Nc2cccc(C(=O)O)c2)cc1S(=O)(=O)N1CCCC1	x	x	x	x	x	u	0.078µM*	0.088µM*
COCCC(=O)N[C@H]1CC[C@]2(C)CCC([C@H](C)C(=O)N(C)Cc3ccccc3)[C@H](O)[C@H]2[C@@H]1C (some centres not stated)	i	-17%	2%	-7%	-17%	x	x	x
Cc1ccc(NC(=O)N2CCCCCCNC(=O)[C@@H]3CCCC[C@@H]32)cc1C	i	-28%	1%	2%	3%	x	x	x
Cc1ccc(S(=O)(=O)N2CCCC(Cn3c(C4CC4)nc4cccnc43)C2)cc1F (configuration not stated)	i	-21%	0%	i	u	x	x	x
COc1ccc(-c2cccc(C(=O)N3CCC(NC(=O)Nc4ccccc4)CC3)c2)nn1	x	-26%	x	x	-21%	x	x	x
CCOc1ccc(-c2cc3c(=O)n(CCNC(=O)c4cccc(C#N)c4)ccn3n2)cc1	0.79µM*	3%	-1%	3%	2%	26%	15%	u
COCCN1Cc2nc(-c3ccc(OC)c(F)c3)ccc2OCC1=O	i	u	0%[70.6 µM]	i	-23%[172 µM]	x	x	x
COc1ccc(CN2CCc3oc(C)c(C(=O)NC4CCN(C)CC4)c3C2)cc1	i	-13%	0%	i	u	x	x	x
COc1cccc(-c2noc(-c3ccc(N4CCCC(CO)C4)nc3)n2)c1OC (configuration not stated)	1.8µM*	u	-29%	i	u	u	u	2.8µM*
CCOC(=O)C(Cc1cccc(N2CCC(N(c3ccccc3)c3ccccc3)CC2)c1F)OC (configuration not stated)	x	-18%	x	x	u	x	x	x
Cn1nccc1C(=O)N1CC(c2ncc3c(-c4ccccc4)nccn23)C1	i	-22%[138 µM]	-7%[70.6 µM]	-14%[88.5 µM]	u	x	x	x
COc1ccc(C2Cn3nnc(C(=O)N4CCN(C(=O)c5ccccc5)CC4)c3CO2)cc1 (configuration not stated)	i	-13%	-28%	i	u	x	x	x
c1ccc(CNc2nc(-c3ccccc3)no2)cc1	14µM*	u	u	i	u	19%	14%	u
COc1cccc(C(=O)Nc2ccc(-c3nc4ccccc4s3)c(O)c2)c1	x	x	x	x	x	13%	9%	1%
O=C(Nc1ccccc1)N1CC(Oc2ccc(-c3nc(-c4ccccc4)no3)cc2)C1	1.3µM*	-3%	-22%	i	u	17%	14%	u
Cc1ccc(/C=C/c2nc3ccccc3n2S(=O)(=O)c2ccc(Br)cc2)cc1	x	x	x	x	x	1.8µM*	u	0.62µM*
Nc1nc2c([nH]c(=O)n2[C@H]2C[C@H](O)[C@@H](CO)O2)c(=O)[nH]1	x	x	x	x	x	11%	8%	7%
O=C1CC2(CCN(CC3CC3)CC2)Oc2cc(Cl)ccc21	3.2µM*	-12%[138 µM]	u	i	u	14%[49.3 µM]	19%[49.3 µM]	u
Cc1ccc(C2Cn3nnc(C(=O)N4CCC(C(=O)NC5CC5)CC4)c3CO2)cc1 (configuration not stated)	10µM*	-17%	-3%	i	-5%	12%	u	u
Nc1nn(-c2ccccc2)nc1C(=O)OCc1ccccc1	x	x	x	x	x	13%	10%	-13%
Cc1ccc(-n2nc(C)c([C@@H]3C=C[C@@H](NC(=O)NC(C)C)C3)c2C)cc1Cl	3.5µM*	63µM*	16µM*	-5%[88.5 µM]	u	30%[49.3 µM]	u	14µM*
SMILES	FLuc inh-1	NIH3T3 tox	NPR1 antag	GPT2 inh	HEK cytotox	FLuc SDR -ATP	FLuc SDR ATP	FLuc inh-2
COCC(=O)Nc1ccc(-c2noc([C@@H]3CCCN3C(C)C)n2)cn1	i	-7%[174 µM]	-1%[70.6 µM]	i	-14%[172 µM]	x	x	x
O=C(C1CCCN1[S+](=O)([O-])c1cccc(C(F)(F)F)c1)N1CCC(c2nc3ccncc3[nH]2)C1 (configuration not stated)	x	i	x	3%	-7%	x	x	x
CCOC(=O)c1cccc(Nc2nc(-c3ccccc3)no2)c1	1.8µM*	-27%	-30%	i	28µM*	14%	u	u
COc1ccccc1Nc1ccnc(N2CCC(NC(=O)C3CC3)CC2)n1	x	-28%	x	-16%	-22%	x	x	x
O=C(O)c1ccc(-c2cccc(C(F)(F)F)c2)cc1	x	-11%[138 µM]	x	-8%[88.5 µM]	-15%[172 µM]	x	x	x
CCOc1ccccc1CNC(=O)C1CCN(C(=O)c2ncn3c2COC(c2ccccc2)C3)CC1 (configuration not stated)	4µM*	-21%	-12%	i	-5%	12%	2.2µM*	3.1µM*
O=C(Nc1cc(-c2nc3ccccc3s2)ccc1Cl)c1cc2ccccc2o1	x	x	x	x	x	15%	11%	-1%
COc1ccccc1-c1nc(-c2cccc(C(=O)O)c2)no1	x	x	x	x	x	8.8µM*	0.007µM*	0.0062µM*
O=C(NCc1cccc(F)c1)c1nc2c(o1)CCN(Cc1cccc(Cl)c1)CC2	i	u	u	-12%[88.5 µM]	u	x	x	x
COc1ccc(OCc2nc(C)c(CCO)c(=O)n2CC(=O)Nc2ccc(C)c(C)c2)cc1	i	-25%	-8%	0%	u	x	x	x
O=S(=O)(c1ccc(Cl)cc1)c1nnn2c1nc(N1CCOCC1)c1ccccc12	x	u	x	2%	-1%	x	x	x
CC(C)(Oc1ccc(-c2nc3cc(Cl)ccc3s2)cc1)C(=O)O	x	x	x	i	x	u	u	8.8µM*
COCC(=O)N1CCc2nc(C)nc(-c3ccc(OC)cc3)c2C1	i	-29%[138 µM]	2%[70.6 µM]	i	-23%[172 µM]	10%[49.3 µM]	8%[49.3 µM]	-5%[49.3 µM]
FC(F)(F)c1ccc2nc([C@H]3CCN(C4CCOCC4)C3)[nH]c2c1	i	-16%[174 µM]	-2%[70.6 µM]	0%[88.5 µM]	u	x	x	x
COc1ccccc1-c1cccc(C(=O)N2CCC[C@H]2C(=O)NCc2cccc(Cl)c2)c1	x	u	x	-5%	u	x	x	x

Screening data deposited in PubChem by National Center for Advancing Translational Sciences (NCATS).
